# Assay results as given in PubChem BioAssay AID651871 (Sanford-Burnham Center for Chemical Genomics, 2012).
# Values joined by “and” are separate entries in the source; they are usually repeats but may differ in a detail not shown here. Equal values may be shown once.
# Test system: HL-1
# Test: cardiomyocyte survival under oxidative or metabolic stress – cell-based, panel, H9c2 and HL-1, ATP luminescence, set 2, SAR follow-up (AID 651871);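 further: cells exposed to stressor for 2 h before ATP readout; reference of the scale not given here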
# Conditions: H9c2/HL-1 cardiomyocytes, H2O2 oxidative stress; with H2O2, run 3, at 79 µM (top of the series)
row,SMILES,activity (protection/inhibition)
1,COc1cc(-c2cc(C(=O)Nc3cccc(C(=O)NCc4ccccc4)c3)c3ccccc3n2)cc(OC)c1OC,14.7%
2,COc1ccc2nc(-c3cc(OC)c(OC)c(OC)c3)cc(C(=O)NCC(=O)Nc3ccc(C(C)=O)cc3)c2c1,19.5% and 32.9%
3,COc1ccc2c(c1OC)C(=O)N1c3ccccc3C(=O)N(Cc3cccc(Cl)c3Cl)C21 (centres undefined),5.43% and -7.46% and 6.3%
4,CCOC(=O)c1cccc(NC(=O)CNC(=O)c2cc(-c3cc(OC)c(OC)c(OC)c3)nc3ccccc23)c1,48.4%
